The values that follow come from PubChem BioAssay (Tox21).

“And” between values parts separate entries of the source, which are not always exact repeats. Equal values may be shown once. Records with an inconclusive call do not appear. Where a structure was tested more than once in an assay, its records may differ in their call. The source made the active and inactive calls. Unless noted, the call rests on the fitted dose curve; in most records, active means well fitted curve in the direction sought with a large enough effect in the repeat runs; inconclusive means weak or mixed curves; inactive means no such curve, though single readings can be large; an effect the other way counts as inactive or inconclusive.

Experiment [1] in a line: qHTS assay to identify small molecule antagonists of the estrogen related receptor (ERR) signaling pathway from Tox21 library - cell viability counter screen (AID 1224834). Further: nearly all actives have a fitted effect of over 30% in size. The gist of the method:
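ERR reporter cells, 2,000 per well, rested 6 h, then exposed to compound in DMSO for 17.5 hours at 37 C. Viability read as fluorescence after 30 min with CellTiter-Fluor.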

Experiment [2] concerns the target Luciferin 4-monooxygenase (Photinus pyralis) (UniProt P08659). Kind of experiment: qHTS assay to identify small molecule inhibitors of firefly luciferase (AID 1224835). Further: nearly all actives have a fitted effect of over 25% in size. Further: potency means the concentration at half of the fitted maximal effect. The gist of the method: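 Biochemical qHTS: compounds run as interplate titrations against purified firefly enzyme, with D-luciferin and ATP each at its KM concentration. Light output recorded by CCD imaging.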

Experiment [3] can be described thus: qHTS assay to identify small molecule agonists of the constitutive androstane receptor (CAR) signaling pathway - cell viability counter screen (AID 1224836). Further: nearly all actives have a fitted effect of over 45% in size. The essentials:
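Using CellTiter-Fluor, viability of HepG2 cells harbouring hCAR and CYP2B6-2.2kb was measured following 23 h incubation with a 15-concentration compound series plus PK11195 (0.75 uM final).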
For orientation: In qHTS, concentration-response curves come from the screen itself.

The nature of experiment [4]: qHTS assay to identify small molecule antagonists of the constitutive androstane receptor (CAR) signaling pathway - cell viability counter screen (AID 1224837). Further: nearly all actives have a fitted effect of over 45% in size. The essentials: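 HepG2 cells stably carrying hCAR and CYP2B6-2.2kb reporter, stimulated with 50 nM CITCO and compounds at 15 concentrations for 23 h at 37 C. Viability measured by CellTiter-Fluor fluorescence.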

Experiment [5] is described as follows: qHTS assay to identify small molecule antagonists of the estrogen related receptor signaling pathway with the pleiotropic PPARgamma coactivator (PGC) from Tox21 10K library - cell viability counter screen (AID 1224840; active means well fitted cell-killing curve with a large enough effect in the repeat runs, not every such curve was filed as active; further: nearly all actives have a fitted effect of over 40% in size). The gist of the method:
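PGC/ERR cells (2,000/well) plated 6 h, then compound-treated for 17.5 h at 37 C. Viability measured by CellTiter-Fluor fluorescence after 30 min at 37 C, multiplexed with the pathway assay.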

Experiment [6] concerns the target Thyrotropin receptor (Homo sapiens) (UniProt P16473). Kind of experiment: qHTS assay to identify small molecule agonists of the thyroid stimulating hormone receptor (TSHR) signaling pathway (AID 1224843; calls by dose curve; further: nearly all actives have a fitted effect of over 45% in size; further: potency means the concentration at half of the fitted maximal effect). The gist of the method:
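Steps: seed 800 TSHR-HEK293 cells per well; add test compound and hold 30 min at ambient temperature; dispense cAMP-d2 then anti-cAMP cryptate; incubate 1 h at ambient; measure fluorescence intensity.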

Experiment [7] can be described thus: qHTS assay to identify small molecule agonists of the hypoxia (HIF-1) signaling pathway - cell viability counter screen (AID 1224844; calls by dose curve; further: nearly all actives have a fitted effect of over 50% in size; further: potency means the concentration at half of the fitted maximal effect). The gist of the method:
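HRE-bla ME-180 cells, 2,000/well in 0.5% dialyzed FBS medium, treated 17 h at 37C with compounds. Viability read in the same wells as the bla reporter, by CellTiter-Glo luminescence after 30 min at room temperature.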

Experiment [8] can be described thus: qHTS assay to identify small molecule agonists of the hypoxia (HIF-1) signaling pathway (AID 1224846; active means well fitted activation curve with a large enough effect in the signal ratio in the repeat runs, not every such curve was filed as active; the % refers to the signal ratio). The gist of the method:
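HRE-bla ME-180 beta-lactamase reporter cells in medium with 0.5% dialyzed FBS, pre-incubated 5 h then exposed to compounds 17 h at 37C, 5% CO2; reporter induction read with CCF4-AM FRET substrate.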

The nature of experiment [9]: qHTS RealTime-Glo MT Cell Viability Assay in HepG2 cells - 24 hour (AID 1224867). Further: nearly all actives have a fitted effect of over 50% in size. The essentials: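 Viability was tracked continuously by NanoLuc luminescence from prosubstrate reduced by living HepG2 cells, at successive time points over 40 h of compound exposure. Cells with reagent were preincubated 5 h at 37 °C before compound addition.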
Experiment [10] is described as follows: qHTS RealTime-Glo MT Cell Viability Assay in HEK293 cells - 32 hour (AID 1224868). Further: nearly all actives have a fitted effect of over 50% in size. Further: potency means the concentration at half of the fitted maximal effect. The gist of the method:
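Viability tracked continuously by luminescence as live cells reduce a prosubstrate for NanoLuc; HEK293 cells preincubated 5 h, compound-treated at 37 C, and read at 0, 8, 16, 24, 32 and 40 h.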

Experiment [11] can be described thus: A CellTox Green Cytotoxicity Assay to monitor cytotoxicity in HEK293 cells - 0 hour (AID 1224869). Further: nearly all actives have a fitted effect of over 50% in size. The gist of the method:
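HEK293 cells, 600/well, were preincubated 5 hours and then exposed to compounds at 37 C for up to 40 hours. A cell-impermeant cyanine dye staining dead-cell DNA was read by fluorescence at 0, 8, 16, 24, 32 and 40 h time points.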

Experiment [12] can be described thus: qHTS assay to identify small molecule agonists of H2AX (AID 1224845; active means well fitted activation curve with a large enough effect in the signal ratio in the repeat runs, not every such curve was filed as active; the % refers to the signal ratio; further: potency means the concentration at half of the fitted maximal effect). The essentials: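 Wild-type CHO-K1 cells, plated overnight, exposed 3hr at 37C to 15 concentrations (0.76% DMSO final). Lysed, then HTRF anti-pH2AX (S139) cryptate and anti-H2AX-d2 antibodies, 24 hr room temperature; 665/620 nm emission read.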
Experiment [13] in a line: qHTS assay to identify small molecule agonists of H2AX - cell viability counter screen (AID 1224847; calls by dose curve; further: nearly all actives have a fitted effect of over 30% in size; further: potency means the concentration at half of the fitted maximal effect). The gist of the method: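 Quantitative HTS viability measurement: CHO-K1 wild-type cells in serum (10% FBS) medium, short 3 hr drug exposure at 37C with 0.76% DMSO, CellTiter-Glo luminescent detection.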
Experiment [14] has as its target Nuclear receptor subfamily 1 group I member 3 (Homo sapiens) (UniProt Q14994). Kind of experiment: qHTS assay to identify small molecule antagonists of the constitutive androstane receptor (CAR) signaling pathway (AID 1224838). Further: nearly all actives have a fitted effect of over 40% in size. The gist of the method:
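HepG2 cells stably carrying hCAR and a CYP2B6-2.2kb luciferase reporter, seeded 4 hrs before compound (15 concentrations). Stimulated with 50 nM CITCO for 24 hr at 37 C. ONE-Glo luminescence read after 30 min at room temperature.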

For experiment [15] the target is unchanged. Kind of experiment: qHTS assay to identify small molecule agonists of the constitutive androstane receptor (CAR) signaling pathway (AID 1224839). Further: nearly all actives have a fitted effect of over 15% in size. Further: potency means the concentration at half of the fitted maximal effect. The gist of the method: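 Double-stable HepG2 cells (hCAR, CYP2B6-2.2kb) seeded 4 h before compound addition. Exposure 24 h with 0.75 uM PK11195 final. Luciferase detected by ONE-Glo.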
A short description of experiment [16]: qHTS assay to identify small molecule antagonists of the estrogen related receptor signaling pathway with the pleiotropic PPARgamma coactivator (PGC) from Tox21 10K library (AID 1224841; call rule not given here; further: potency means the concentration at half of the fitted maximal effect). The essentials:
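PGC/ERR cell line, 2,000 cells/well, pre-incubated 6 hours at 37 C, then exposed to compounds for 18 hours at 37 C; luciferase read with One-Glo luminescence after 30 min at room temperature.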

Experiment [17] can be described thus: qHTS assay to identify small molecule agonists of the estrogen related receptor signaling pathway with the pleiotropic PPARgamma coactivator (PGC) from Tox21 10K library (AID 1224842). Further: nearly all actives have a fitted effect of over 15% in size. The gist of the method: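 PGC/ERR reporter cell line, 2,000 cells per well, incubated 6 h at 37 C before 23 nL compound in DMSO was added. After 18 h at 37 C, One-Glo luminescence read following 30 min at room temperature.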

Experiment [18] in a line: qHTS assay to identify small molecule agonists of the estrogen related receptor (ERR) signaling pathway from Tox21 library (AID 1224849; calls by dose curve; further: nearly all actives have a fitted effect of over 15% in size). The note with it: ERR reporter cell line, ONE-Glo luciferase, 18 h; at 92.4 µM (top of the series). The gist of the method: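 ERR reporter cells (NTP line) pre-incubated 6 hours at 37 C, then exposed to compounds for 18 hours at 37 C. ONE-Glo luciferase luminescence was read after 30 minutes at room temperature.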

Experiment [19] in a line: qHTS assay to identify small molecule antagonists of the estrogen related receptor (ERR) signaling pathway from Tox21 library (AID 1224848). Further: nearly all actives have a fitted effect of over 50% in size. The gist of the method: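 Luminescent reporter read-out (ONE-Glo) from NTP's ERR cell line after 18 h treatment at 37 C with DMSO-dissolved Tox21 compounds; cells pre-plated 6 h beforehand at 2,000 per well.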
On the % scale 0 is the no-effect control and ±100 the full control effect.

Chain of Thyrotropin receptor (Homo sapiens) (P16473 whole entry, looked up): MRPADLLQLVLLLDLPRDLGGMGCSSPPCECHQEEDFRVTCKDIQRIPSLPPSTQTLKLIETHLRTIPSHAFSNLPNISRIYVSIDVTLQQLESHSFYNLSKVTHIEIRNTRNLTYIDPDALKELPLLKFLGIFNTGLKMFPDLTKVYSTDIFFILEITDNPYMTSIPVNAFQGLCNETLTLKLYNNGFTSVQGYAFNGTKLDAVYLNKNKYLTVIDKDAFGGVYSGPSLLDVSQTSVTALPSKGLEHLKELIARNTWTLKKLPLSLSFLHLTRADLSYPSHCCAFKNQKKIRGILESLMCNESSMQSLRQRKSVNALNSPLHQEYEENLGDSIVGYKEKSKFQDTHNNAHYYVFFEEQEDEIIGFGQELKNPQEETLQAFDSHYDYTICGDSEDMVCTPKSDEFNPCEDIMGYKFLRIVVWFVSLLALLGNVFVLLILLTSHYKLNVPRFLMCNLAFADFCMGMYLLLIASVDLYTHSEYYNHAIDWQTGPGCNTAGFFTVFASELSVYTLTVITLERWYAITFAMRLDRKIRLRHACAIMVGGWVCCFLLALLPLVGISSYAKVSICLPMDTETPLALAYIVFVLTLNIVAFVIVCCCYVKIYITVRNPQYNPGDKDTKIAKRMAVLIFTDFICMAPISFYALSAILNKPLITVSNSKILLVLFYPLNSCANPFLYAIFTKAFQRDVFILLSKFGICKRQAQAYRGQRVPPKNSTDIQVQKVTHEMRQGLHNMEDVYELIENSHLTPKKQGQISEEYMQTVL
Chain of Luciferin 4-monooxygenase (Photinus pyralis) (P08659 whole entry, looked up): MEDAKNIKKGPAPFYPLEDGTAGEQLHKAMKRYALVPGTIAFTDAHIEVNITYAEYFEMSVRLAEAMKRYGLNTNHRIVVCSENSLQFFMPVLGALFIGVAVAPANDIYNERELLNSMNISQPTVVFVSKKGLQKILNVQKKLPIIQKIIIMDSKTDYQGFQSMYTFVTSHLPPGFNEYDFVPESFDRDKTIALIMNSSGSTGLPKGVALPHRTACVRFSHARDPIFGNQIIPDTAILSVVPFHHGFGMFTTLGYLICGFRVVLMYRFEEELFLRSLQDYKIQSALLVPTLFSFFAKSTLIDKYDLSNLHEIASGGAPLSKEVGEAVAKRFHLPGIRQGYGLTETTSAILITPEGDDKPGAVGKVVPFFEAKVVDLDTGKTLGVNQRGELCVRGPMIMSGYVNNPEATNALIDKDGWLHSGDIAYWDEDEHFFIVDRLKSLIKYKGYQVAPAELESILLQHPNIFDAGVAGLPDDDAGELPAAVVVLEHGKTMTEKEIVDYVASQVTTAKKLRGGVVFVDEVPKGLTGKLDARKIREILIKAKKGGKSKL
Chain of Nuclear receptor subfamily 1 group I member 3 (Homo sapiens) (Q14994 whole entry, looked up): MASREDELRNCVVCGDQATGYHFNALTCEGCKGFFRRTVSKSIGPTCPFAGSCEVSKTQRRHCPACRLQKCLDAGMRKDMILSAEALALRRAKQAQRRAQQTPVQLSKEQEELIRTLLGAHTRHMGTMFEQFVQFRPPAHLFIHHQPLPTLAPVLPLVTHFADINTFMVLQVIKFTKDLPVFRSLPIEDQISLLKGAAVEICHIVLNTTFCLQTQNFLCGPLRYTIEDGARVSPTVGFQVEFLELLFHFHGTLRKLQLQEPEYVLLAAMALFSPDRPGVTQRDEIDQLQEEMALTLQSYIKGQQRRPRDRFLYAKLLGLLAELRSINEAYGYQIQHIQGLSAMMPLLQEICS

For the compound `O=C(CCl)c1ccccc1`, the Potency entry in experiment [1], in [2], in experiment [3], in experiment [4], in [5] and in [7] was “inactive” in each case. Besides, the Potency result in [9] and in experiment [11] was “inactive” in each case. In addition, the Potency in [6] was 69.6 µM (active); in experiment [10], “inactive and 49 µM (active)”. Also, in [8], the compound was classed as inactive.
`c1ccc(-c2cccc(-c3ccccc3)c2)cc1`: the Potency result in experiment [1], in [3], in experiment [4], in experiment [5], in [6] and in experiment [7] was “inactive” throughout. In addition, the Potency result in experiment [12], in [13], in [9], in experiment [10] and in [11] was “inactive” each time. Besides, in experiment [2], the Potency is 9.03 µM (active) and 7.96 µM (active). In addition, the outcome in experiment [8] was inactive.
Take `COP(=S)(OC)Oc1ccc([N+](=O)[O-])cc1`: the Potency result in experiment [3], in experiment [4], in [14], in experiment [15], in [6] and in experiment [7] was “inactive” throughout. Further, the Potency result in experiment [12], in [13], in [9], in experiment [10] and in [11] was “inactive” throughout. In [8], the result was inactive.
As to `N[C@@H](Cc1ccc(N(CCCl)CCCl)cc1)C(=O)O`, the Potency result in experiment [1], in [3], in experiment [4], in experiment [5], in experiment [6] and in [13] was “inactive” each time. Moreover, the Potency result in experiment [9] and in [11] was “inactive” throughout. Moreover, the Potency in experiment [7] is 23.5 µM (active) and 23.9 µM (active); in experiment [12], 38.4 µM (active) and 43.8 µM (active); in experiment [10], 5.27 µM (active).
As for `O=P(Oc1ccccc1)(Oc1ccccc1)Oc1ccccc1`, the Potency result in [2], in [3], in experiment [4], in experiment [14], in experiment [5] and in experiment [17] was “inactive” in each case. The Potency result in [7], in experiment [9], in experiment [10] and in experiment [11] was “inactive” in each case. Further, the Potency is 21.6 µM (active) and 19.3 µM (active) in experiment [15]; 13.6 µM (active) in experiment [16]; 12.1 µM (active) and 9.69 µM (active) in [6]; 89.3 µM (active) and inactive in [13]. In addition, in experiment [8], the call was inactive. Further, in [18], the activity change, positive = activation is -19.4% (inactive) and -25.7% (inactive).
Regarding `CCN(CC)C(=O)SCc1ccc(Cl)cc1`, the Potency result in [1], in [3], in experiment [4], in experiment [5], in experiment [16] and in experiment [17] was “inactive” in each case. Moreover, the Potency result in experiment [7], in experiment [12], in [13], in experiment [19], in [9] and in [10] was “inactive” throughout. Further, the Potency entry in experiment [11] is “inactive”. The Potency in experiment [2] is 35.6 µM (active). The outcome in [8] was inactive. In addition, the activity change, positive = activation in experiment [18] was 4.95% (inactive) and 6.33% (inactive).
On to `Cc1ccc(N)c(N)c1`, for which the Potency in experiment [2] was 15.9 µM (active) and 2.52 µM (active); in experiment [15], 27.4 µM (active) and 24.3 µM (active). The Potency entry in experiment [3], in [4], in experiment [14], in experiment [5], in experiment [6] and in experiment [7] was “inactive” each time. Besides, the Potency entry in [12], in experiment [13], in [9] and in experiment [11] was “inactive” in each case. Also, the result in [8] was inactive.
As to `CCc1cccc(CC)c1N(COC)C(=O)CCl`, the Potency result in experiment [2], in experiment [3], in experiment [4], in experiment [14], in [5] and in experiment [6] was “inactive” each time. Besides, the Potency result in experiment [13], in experiment [9], in experiment [10] and in [11] was “inactive” in each case. Also, the Potency in experiment [15] was 18.7 µM (active) and 19.3 µM (active); in experiment [7], 47.4 µM (active). Further, the compound was classed as inactive in experiment [8].
